The list is not random: actives were taken first. Their share in the collection is about 3.3%.
AmpC no deterg – AmpC beta-lactamase inhibition without detergent | Potency, µM (series often up to 57.1 µM), inactives show at the top dose activity change, negative = inhibition, most hits filed as inhibitors | AmpC nitrocefin hydrolysis, absorbance 480 nm, 0.0001% Triton | 0.52% of 330,000 active | AID 485341 | P00811;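 note: plate controls were no compound for no effect and no enzyme for full effect; nearly all actives have a fitted effect of over 20% in size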
Target sequence (P00811 whole entry, looked up): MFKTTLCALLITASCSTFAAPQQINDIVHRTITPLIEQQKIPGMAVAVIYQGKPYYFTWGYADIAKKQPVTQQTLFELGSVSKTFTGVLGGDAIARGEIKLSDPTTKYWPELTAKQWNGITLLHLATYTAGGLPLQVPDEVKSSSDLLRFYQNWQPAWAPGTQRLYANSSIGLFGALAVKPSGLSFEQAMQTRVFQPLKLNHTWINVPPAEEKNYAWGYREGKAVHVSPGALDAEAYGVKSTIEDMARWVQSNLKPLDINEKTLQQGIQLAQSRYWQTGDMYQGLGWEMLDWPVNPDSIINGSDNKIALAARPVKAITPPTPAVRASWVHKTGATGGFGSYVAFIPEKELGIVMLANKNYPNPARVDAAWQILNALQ
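AmpC (5.3 nM in the dispensed reagent) in 20 mM phosphate pH 7.0 with 0.01% (detergent screen) or 0.0001% Triton X-100 was preincubated with compounds for 15 min at room temperature. Nitrocefin was then added from an 800 uM solution, and hydrolysis was followed at 480 nm.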
RE007 growth inh – less growth of the S. pombe RE007 Vpr strain; S. pombe RE007 Vpr strain, BacTiter-Glo ATP luminescence, 24 h; Potency, µM (top dose mostly 92.2 µM), without a hit: at the top dose activity change, negative = less growth, most hits filed as inhibitors; 0.21% of 360,000 active; AID 651644; active = well fitted falling curve with a large enough effect; inconclusive = small, poorly fitted or top-dose-only effect; inactive = no such curve, though single readings can be large or run the other way; note: % is set by controls: 0 for no effect and ±100 for the full control effect; nearly all actives have a fitted effect of over 50% in size
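Fission yeast strain RE007, carrying one chromosomally integrated HIV-1 vpr copy, was seeded at OD 0.01 in PMG+AL medium with 23 nL pinned compound. After 24 h at 30 °C and 99% humidity, viability was read by BacTiter-Glo luminescence.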
SARS PLpro yeast – inhibitors of SARS-CoV papain-like protease in yeast; S. cerevisiae expressing SARS-CoV PLpro, growth rescue; 0.19% of 330,000 active; AID 485353; Potency, µM (doses to about 32.9 µM), inactives show top-dose activity, positive = growth rescue, most hits filed as activators; calls by dose curve; note: 0% is about no effect; nearly all actives have a fitted effect of over 55% in size
Sm TGR inh – blocks Schistosoma mansoni thioredoxin glutathione reductase. purified TGR, DTNB reduction, TNB absorbance 405 nm. Potency, µM (titrated, usually from 114 µM), for the others: at the highest dose activity change, negative = inhibition, hits mostly inhibitors. 3% of 360,000 active; note: % is set by controls: 0 for no effect and ±100 for the full control effect; nearly all actives have a fitted effect of over 60% in size
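TGR 20 nM + NADPH 100 uM (dispensed conc.), cpd preinc 15 min RT; start with NADPH (500 uM addition) then DTNB (15 mM addition). Kinetic TNB absorbance, 405 nm filter. Four-parameter Hill fit across titration.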
AmpC detergent – blocks E. coli AmpC beta-lactamase in detergent assay; AID 485294; 0.041% of 370,000 active; P00811; AmpC hydrolysis of nitrocefin, absorbance 480 nm, 0.01% Triton; Potency, µM (highest dose often 114 µM), without a hit: at the highest dose activity change, negative = inhibition, usual class: inhibitors;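 note: 0% = no-compound wells and -100% = no-enzyme wells; nearly all actives have a fitted effect of over 25% in size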
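20 mM phosphate pH 7.0 + 0.01% (detergent screen) or 0.0001% Triton X-100; 5.3 nM AmpC reagent; cpd preinc 15 min RT; nitrocefin (800 uM stock) to start; A480 q20 s × 4 min; Activity was normalised to no-enzyme and no-compound control wells.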
Tb PYK inh – T. brucei pyruvate kinase inhibition | 0.12% of 410,000 active | Potency, µM (highest dose often 76.8 µM), for the others: at the highest dose activity, negative = inhibition, most hits filed as inhibitors | TbPYK enzyme, Kinase-Glo Plus ATP luminescence, 45 min | Q57TT1; note: % is set by controls: 0 for no effect and ±100 for the full control effect; nearly all actives have a fitted effect of over 50% in size
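Activity of T. brucei pyruvate kinase was followed by Kinase-Glo Plus luminescence after the enzyme reacted 45 min at room temperature with 130 uM ADP (final) and substrate. Test compounds were added before ADP at multiple concentrations.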
* marks the source's active call; other numbers are inactive results; u = inconclusive; x = not tested or not shown; ! = a repeat was not active; [ ] = another dose, or the depositor's remark. Unless noted, calls come from the whole dose curve; as a rule, active = well fitted curve in the direction sought with a large enough effect; inconclusive = small, poorly fitted or top-dose-only effect, or another doubt; inactive = no such curve, though single readings can be large; an effect the other way counts as inactive or inconclusive. Potency is the fitted concentration of half-maximal effect.

SMILES | AmpC no deterg | RE007 growth inh | SARS PLpro yeast | Sm TGR inh | AmpC detergent | Tb PYK inh
COc1ccc(C2C(=O)N(C3CCCCC3)CC(=O)N2CCC2=CCCCC2)cc1 (stereo not drawn) | x | x | x | -1% | -3% | -3%
Cc1ccc2nc(SCC(=O)N3CCN(C(=O)c4ccco4)CC3)[nH]c2c1 | -8% | 1% | 15% | 6% | 4% | 4%
CCOC(=O)c1cccc(NC(=O)c2cc(CN3CCOCC3)on2)c1 | x | x | x | -1% | 5% | -1%
C=CCn1c(O)c(CN2CCCCC2)c(C)c(C#N)c1=O | -25% | 1% | 2% | 13µM* | 6% | -12%
COc1nc2ccccc2nc1N1CCN(C)CC1 | 5% | 5% | 1% | -4% | 3% | 11%
Cc1ccc(C(=O)C=CNNC(=O)c2ccccc2)cc1 | -38% | 1% | -5% | 40µM* | u | -2%
CN(C)S(=O)(=O)c1ccc(NC(=S)NC(=O)c2cccs2)cc1 | -34% | -23% | 0% | u | 10% | -2%
COc1ccc(CCn2c(=O)c3cccnc3n(CC(=O)Nc3c(C)cc(C)cc3C)c2=O)cc1OC | x | x | x | 1% | 19% | -1%
Cc1cc(NC(=O)Cc2ccccc2)nc2c1c(=O)oc1ccccc12 | 6.3µM* | -4% | -8% | 4% | u | -9%
O=C(CSc1nc2c(c(=O)[nH]1)CCC2)Nc1ccccc1C(F)(F)F | x | x | x | -8% | -5% | 5%
O=C(c1ccco1)N1CCN(C2CC(=O)N(c3ccccc3)C2=O)CC1 (stereo not drawn) | -2% | -27% | -6% | 50µM* | 6% | -16%
O=C1NC(=Nc2ccc(O)cc2)S/C1=C/c1ccco1 | 10µM* | -9% | 2% | 25µM* | 0% | -15%
CCN1/C(=C(\O)c2ccccc2)C(=O)c2ccccc2S1(=O)=O | -35% | 40µM* | -12% | -20% | -5% | 3%
CC1CCc2nn(CC(=O)NC3CCCC(C)C3C)cc2C1 (stereo not drawn) | 1µM* | -19% | -7% | 4% | -8% | 1%
COc1cc(OC)cc(-c2nc3nc(C)c(CCC(=O)Nc4ccc(C)cc4C)c(C)n3n2)c1 | x | x | x | 5% | -1% | -3%
O=C(O)/C=C/C(=O)c1c(-c2ccccc2)[nH]c2ccccc12 | -37% | 1% | 0% | 25µM* | -7% | 2%
COc1ccc(OC)c2[nH]c(=O)c(CCNC(=O)C(C)C)cc12 | 10µM* | 3% | 4% | 0% | u | -1%
CC(=O)c1ccc(NC(=O)Cn2c(=O)cc(C)c3c(C)nn(-c4cccc(F)c4)c32)cc1 | x | x | x | 0% | 8% | 0%
COc1cccc(CN(Cc2ccco2)C(c2ccc(F)cc2)c2nnnn2C(C)(C)C)c1 (stereo not drawn) | -24% | -1% | -13% | 50µM* | 3% | 9%
O=C(Cn1nc(-c2ccco2)ccc1=O)Nc1cc(C(F)(F)F)ccc1Cl | -12% | -3% | -1% | 50µM* | 2% | -12%
COc1ccc(S(=O)(=O)NCCSCc2ccco2)cc1Cl | -32% | 6% | 2% | 32µM* | u | -4%
CCc1ccc(-c2nc(CS(=O)CC(=O)NCc3cccnc3)c(C)o2)cc1 (stereo not drawn) | 20% | 14% | -1% | 40µM* | 2% | -6%
O=C(c1ccc2c(c1)N(Cc1ccc(Cl)cc1)C(=O)c1ccccc1S2(=O)=O)N1CCOCC1 | x | x | x | -7% | u | 2%
CC(C)C(=O)N1N=C(c2ccc(NS(C)(=O)=O)cc2)CC1c1cccs1 (stereo not drawn) | -56% | 6% | 14% | -16% | -4% | 6%
COc1cc(/C=N/NC(=O)CSc2cc(C)c(Br)cc2C)ccc1O | -55% | -2% | -8% | -9% | 2% | 0%
SMILES | AmpC no deterg | RE007 growth inh | SARS PLpro yeast | Sm TGR inh | AmpC detergent | Tb PYK inh
O=C(NC(=S)NNC(=O)c1cccs1)c1ccccc1 | -28% | -20% | -4% | 50µM* | 1% | -17%
COc1cc(C(C[N+](=O)[O-])c2c(-c3ccccc3)cc3ccccn23)cc(OC)c1OC (stereo not drawn) | 49% | -22% | -10% | 8.9µM* | -3% | -11%
Cc1ccc(CN2CCCn3nc(C(=O)NCC(C)c4ccccc4)cc3C2=O)cc1 (stereo not drawn) | x | x | x | -2% | -8% | 1%
Cc1ccc(NC(=O)CCn2nc(C)c(S(=O)(=O)N3CCCCC3)c2C)cc1Cl | x | x | x | 8% | 4% | -5%
COc1ccc(C(=O)O/N=C(\N)c2ccccn2)cc1 | -24% | u | -12% | 3% | u | 10µM*
Cc1onc(-c2c(F)cccc2Cl)c1C(=O)NC1C(=O)N2C1SC(C)(C)C2C(=O)O (stereo not drawn) | x | x | x | x | x | -2%
COCCOC(=O)c1[nH]c2c(c1C)C(=O)CC(c1ccco1)C2 (stereo not drawn) | -12% | -4% | -7% | 45µM* | u | -4%
COc1ccc(-c2nc3n(n2)C(c2ccc(OC)c(OC)c2)C(C(=O)Nc2cccnc2)=C(C)N3)cc1 (stereo not drawn) | x | x | x | u | -2% | 4%
Cc1ccc(-c2ccc(/C=N/NC(=O)Cc3nnc(N)s3)o2)cc1Cl | -26% | -2% | 1% | 4% | -10% | -11%
Cc1cc(C(c2ccc(C)o2)c2ccc(C)o2)c(O)c([N+](=O)[O-])c1 | -40% | -25% | -27% | 45µM* | u | -11%
Cc1ccc2cc(CN(Cc3ccco3)C(=O)c3cccs3)c(=O)[nH]c2c1 | -31% | 1% | 1% | 40µM* | -5% | -14%
O=C(O)c1ccccc1C(=O)N1CC=C(c2ccccc2)CC1 | -7% | -4% | -9% | 35µM* | -6% | -8%
Cc1sc2nc(CSCC(=O)N(CCC#N)c3ccccc3)[nH]c(=O)c2c1C | 9% | 6% | -1% | 1% | -3% | 2%
Cc1ccccc1CNC(=O)C1CCCN(c2nnc(-n3c(C)ccc3C)s2)C1 (stereo not drawn) | x | x | x | u | -3% | 3%
COc1ccc(CN2CCNC(=O)C2CC(=O)NCc2ccc(C)s2)c(OC)c1 (stereo not drawn) | 46% | 16% | 0% | 32µM* | 6% | -5%
Cn1c(=O)cc(OCC(=O)N2CCN(C3CCCCC3)CC2)c2ccccc21 | 0.89µM* | -4% | -5% | -3% | u | -1%
Cc1ccccc1-c1nnc(SCC(=O)N(C)C2CCCCC2)o1 | x | x | x | -1% | 21% | 2%
Fc1ccc([C@@H]2Nc3ccccc3[C@@H]3C=CC[C@@H]32)cc1 | x | x | x | 5.6µM* | 10% | -27%
NC(N)=NS(=O)(=O)c1ccc(NC(=S)NC(=O)c2ccc(Br)cc2)cc1 | -35% | 8% | -2% | -35% | u | 1%

Screening results as filed in PubChem BioAssay.
